{"source": "PubChem BioAssay (NCI)", "note": "About 79,000 compounds went through this panel and 15% of them were active in at least one assay; those are over-represented in the sample as a whole. Active and inactive are the calls of the source. No stated cut-off is given here; in the data, active means growth inhibition above about 70%; inactive means the rest.", "data": [{"assay": "NCI Yeast Anticancer Drug Screen. Data for the rad50 strain (AID 155);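 further: 0% = growth of vehicle-only cultures of the same strain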", "settings": "S. cerevisiae rad50 strain growth inhibition; at 50.0 µM; hits give high values", "how_it_was_run": "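A DNA repair-deficient yeast mutant serves as the test organism; compound-induced growth inhibition is calculated against vehicle-treated cells.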", "values": [{"smiles": "O=[N+]([O-])C(=C1NCCN1)C(Cl)=C(Cl)Cl", "growth inhibition": "-43% (inactive)"}, {"smiles": "O=C1C(=S)Nc2c(F)cccc21", "growth inhibition": "21.6% (inactive)"}, {"smiles": "c1ccc2oc(C34OC5CC(CC(C5)O3)O4)nc2c1", "growth inhibition": "24.8% (inactive)"}, {"smiles": "CCOC(=O)CCC(NC(=O)C(N)c1ccc([N+](=O)[O-])cc1)C(=O)NC(CCC(=O)OCC)C(=O)OCC", "note": "(stereo not given)", "growth inhibition": "-5.4% (inactive)"}, {"smiles": "C=C(/C=C/CCCC)NC(=O)OCc1ccccc1", "growth inhibition": "13.4% (inactive)"}, {"smiles": "CC1=NN2C(=O)C(c3ccccc3)SC2=NC(C)(C)C1", "note": "(stereo not given)", "growth inhibition": "13.1% (inactive)"}, {"smiles": "COc1ccc(Cc2cc3c(cc2OCC(=O)Nc2ccccn2)OCO3)cc1", "growth inhibition": "22.2% (inactive)"}, {"smiles": "NCCCc1ccc2oc3ccccc3c2c1", "growth inhibition": "23.8% (inactive)"}, {"smiles": "Cc1ccccc1CCCC(C(=O)O)C(=O)O", "growth inhibition": "-18.8% (inactive)"}, {"smiles": "CC(C)(C)NC(=O)Oc1ccc(Br)cc1Br", "growth inhibition": "-1.5% (inactive)"}, {"smiles": "CC(C)CCNCCC(C)C", "growth inhibition": "35.7% (inactive)"}, {"smiles": "CCOC(=O)/C(=C\\c1ccc(OCc2ccccc2)c(OC)c1)C(=O)c1ccccc1", "growth inhibition": "15.6% (inactive)"}, {"smiles": "COc1ccc2nc(-c3ccccc3)cc(N=[N+]=[N-])c2c1", "growth inhibition": "1.9% (inactive)"}, {"smiles": "Cc1ccc(-c2n[nH]c(=O)n2N2C(=O)C=CC2=O)cc1", "growth inhibition": "-9.05% (inactive)"}, {"smiles": "CC(=O)OCCOCNC(=S)N/N=C(\\C)c1cccs1", "growth inhibition": "10.3% (inactive)"}, {"smiles": "CN(N)C(=O)Nc1cccc(Cl)c1", "growth inhibition": "13.1% (inactive)"}, {"smiles": "C#CC1(O)CCCCCCCCC2(CCCCCCCC1)OCCO2", "growth inhibition": "-10.7% (inactive)"}, {"smiles": "CCOC(=O)C1=C(NC(=O)C(c2ccccc2)c2ccccc2)OCC1", "growth inhibition": "4.7% (inactive)"}, {"smiles": "Cc1cc(Cl)ccc1NC(=O)NC(C)(C)COC(=O)Nc1cccc(Cl)c1", "growth inhibition": "26% (inactive)"}, {"smiles": "COc1cc(/C=C\\C(=O)c2cccc([N+](=O)[O-])c2)cc(OC)c1OC", "growth inhibition": "20.4% (inactive)"}, {"smiles": "Cc1ccc(NC(=O)c2ccc(Cl)cc2)cc1", "growth inhibition": "-8.3% (inactive)"}, {"smiles": "CCCCCCCCCC(=O)OCC1OC(n2cc(F)c(=O)[nH]c2=O)C(N)C(OC(=O)CCCCCCCCC)C1O", "note": "(stereo not given)", "growth inhibition": "42.8% (inactive)"}, {"smiles": "O=S1(=O)CCC(Br)c2ccccc21", "note": "(stereo not given)", "growth inhibition": "-5% (inactive)"}, {"smiles": "O=C(O)Cn1cc(I)c(=O)c(I)c1", "growth inhibition": "-40.4% (inactive)"}, {"smiles": "CC(Nc1ncccn1)Nc1ncccn1", "growth inhibition": "-6.4% (inactive)"}, {"smiles": "COc1cc(/C=C\\c2ccc(SC)cc2)cc(OC)c1OC", "growth inhibition": "26.4% (inactive)"}, {"smiles": "COc1ccc(C2=NOC3COC4C=CC=CC4OCC23)cc1", "note": "(stereo not given)", "growth inhibition": "-11.4% (inactive)"}, {"smiles": "CC1CCC2(C)OC1OC2CN", "note": "(stereo not given)", "growth inhibition": "1.15% (inactive)"}, {"smiles": "c1ccc(-c2nsc3ccccc23)cc1", "growth inhibition": "14.3% (inactive)"}, {"smiles": "Fc1ccc(-c2ccc(Br)cc2)cc1", "growth inhibition": "3.95% (inactive)"}, {"smiles": "BrCc1cccc2cccc(CBr)c12", "growth inhibition": "-5.35% (inactive)"}, {"smiles": "CCc1cccc(CC)c1NC(=S)NN", "growth inhibition": "17.4% (inactive)"}, {"smiles": "COc1ccc(C(C)(C)C#N)cc1", "growth inhibition": "-20.7% (inactive)"}, {"smiles": "O=c1c(-c2ccccc2)coc2ccccc12", "growth inhibition": "-9% (inactive)"}, {"smiles": "NCCc1ccc(O)c(O)c1", "growth inhibition": "-4.4% (inactive)"}, {"smiles": "CCOC1=NC(C)C(C)N1", "note": "(stereo not given)", "growth inhibition": "-5.1% (inactive)"}, {"smiles": "COC(=O)C1(CC(=O)CC(=O)CC2(C(=O)OC)NC(=S)NC(=O)C2C#N)NC(=S)NC(=O)C1C#N", "note": "(stereo not given)", "growth inhibition": "-17.4% (inactive)"}, {"smiles": "COc1ccc(C#N)c(-c2ccccc2)c1", "growth inhibition": "-11.2% (inactive)"}, {"smiles": "COc1c(-c2ccc(F)cc2)oc2c(CC(=O)O)cccc2c1=O", "growth inhibition": "-0.35% (inactive)"}, {"smiles": "O=S(=O)(Cl)c1cccc2c(S(=O)(=O)Cl)cccc12", "growth inhibition": "7% (inactive)"}]}, {"assay": "NCI Yeast Anticancer Drug Screen. Data for the mec2-1 strain (AID 157)", "settings": "S. cerevisiae mec2-1 strain, at 50.0 µM, hits give high values", "how_it_was_run": "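Growth inhibition is read against vehicle-treated controls after compound exposure of the mec2-1 yeast strain, which is defective in DNA damage repair or cell cycle control.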", "values": [{"smiles": "O=[N+]([O-])C(=C1NCCN1)C(Cl)=C(Cl)Cl", "growth inhibition": "-27.9% (inactive)"}, {"smiles": "O=C1C(=S)Nc2c(F)cccc21", "growth inhibition": "51.4% (inactive)"}, {"smiles": "c1ccc2oc(C34OC5CC(CC(C5)O3)O4)nc2c1", "growth inhibition": "13.2% (inactive)"}, {"smiles": "CCOC(=O)CCC(NC(=O)C(N)c1ccc([N+](=O)[O-])cc1)C(=O)NC(CCC(=O)OCC)C(=O)OCC", "note": "(stereo not given)", "growth inhibition": "-7.5% (inactive)"}, {"smiles": "C=C(/C=C/CCCC)NC(=O)OCc1ccccc1", "growth inhibition": "12.4% (inactive)"}, {"smiles": "CC1=NN2C(=O)C(c3ccccc3)SC2=NC(C)(C)C1", "note": "(stereo not given)", "growth inhibition": "-18.9% (inactive)"}, {"smiles": "COc1ccc(Cc2cc3c(cc2OCC(=O)Nc2ccccn2)OCO3)cc1", "growth inhibition": "-1.95% (inactive)"}, {"smiles": "NCCCc1ccc2oc3ccccc3c2c1", "growth inhibition": "-14.2% (inactive)"}, {"smiles": "Cc1ccccc1CCCC(C(=O)O)C(=O)O", "growth inhibition": "-7.75% (inactive)"}, {"smiles": "CC(C)(C)NC(=O)Oc1ccc(Br)cc1Br", "growth inhibition": "14.4% (inactive)"}, {"smiles": "CC(C)CCNCCC(C)C", "growth inhibition": "25.1% (inactive)"}, {"smiles": "CCOC(=O)/C(=C\\c1ccc(OCc2ccccc2)c(OC)c1)C(=O)c1ccccc1", "growth inhibition": "-9.55% (inactive)"}, {"smiles": "COc1ccc2nc(-c3ccccc3)cc(N=[N+]=[N-])c2c1", "growth inhibition": "-0.85% (inactive)"}, {"smiles": "Cc1ccc(-c2n[nH]c(=O)n2N2C(=O)C=CC2=O)cc1", "growth inhibition": "-20.6% (inactive)"}, {"smiles": "CC(=O)OCCOCNC(=S)N/N=C(\\C)c1cccs1", "growth inhibition": "-13.6% (inactive)"}, {"smiles": "CN(N)C(=O)Nc1cccc(Cl)c1", "growth inhibition": "8.55% (inactive)"}, {"smiles": "C#CC1(O)CCCCCCCCC2(CCCCCCCC1)OCCO2", "growth inhibition": "-10.8% (inactive)"}, {"smiles": "CCOC(=O)C1=C(NC(=O)C(c2ccccc2)c2ccccc2)OCC1", "growth inhibition": "4.75% (inactive)"}, {"smiles": "Cc1cc(Cl)ccc1NC(=O)NC(C)(C)COC(=O)Nc1cccc(Cl)c1", "growth inhibition": "-7.3% (inactive)"}, {"smiles": "COc1cc(/C=C\\C(=O)c2cccc([N+](=O)[O-])c2)cc(OC)c1OC", "growth inhibition": "30.1% (inactive)"}, {"smiles": "Cc1ccc(NC(=O)c2ccc(Cl)cc2)cc1", "growth inhibition": "1.2% (inactive)"}, {"smiles": "CCCCCCCCCC(=O)OCC1OC(n2cc(F)c(=O)[nH]c2=O)C(N)C(OC(=O)CCCCCCCCC)C1O", "note": "(stereo not given)", "growth inhibition": "5.6% (inactive)"}, {"smiles": "O=S1(=O)CCC(Br)c2ccccc21", "note": "(stereo not given)", "growth inhibition": "-0.25% (inactive)"}, {"smiles": "O=C(O)Cn1cc(I)c(=O)c(I)c1", "growth inhibition": "-43.7% (inactive)"}, {"smiles": "CC(Nc1ncccn1)Nc1ncccn1", "growth inhibition": "1.8% (inactive)"}, {"smiles": "COc1cc(/C=C\\c2ccc(SC)cc2)cc(OC)c1OC", "growth inhibition": "20.6% (inactive)"}, {"smiles": "COc1ccc(C2=NOC3COC4C=CC=CC4OCC23)cc1", "note": "(stereo not given)", "growth inhibition": "-22.1% (inactive)"}, {"smiles": "CC1CCC2(C)OC1OC2CN", "note": "(stereo not given)", "growth inhibition": "2.85% (inactive)"}, {"smiles": "c1ccc(-c2nsc3ccccc23)cc1", "growth inhibition": "-6.35% (inactive)"}, {"smiles": "Fc1ccc(-c2ccc(Br)cc2)cc1", "growth inhibition": "3.4% (inactive)"}, {"smiles": "BrCc1cccc2cccc(CBr)c12", "growth inhibition": "17.4% (inactive)"}, {"smiles": "CCc1cccc(CC)c1NC(=S)NN", "growth inhibition": "15.3% (inactive)"}, {"smiles": "COc1ccc(C(C)(C)C#N)cc1", "growth inhibition": "13.6% (inactive)"}, {"smiles": "O=c1c(-c2ccccc2)coc2ccccc12", "growth inhibition": "1.45% (inactive)"}, {"smiles": "NCCc1ccc(O)c(O)c1", "growth inhibition": "-4.2% (inactive)"}, {"smiles": "CCOC1=NC(C)C(C)N1", "note": "(stereo not given)", "growth inhibition": "-11.1% (inactive)"}, {"smiles": "COC(=O)C1(CC(=O)CC(=O)CC2(C(=O)OC)NC(=S)NC(=O)C2C#N)NC(=S)NC(=O)C1C#N", "note": "(stereo not given)", "growth inhibition": "19.9% (inactive)"}, {"smiles": "COc1ccc(C#N)c(-c2ccccc2)c1", "growth inhibition": "-13.2% (inactive)"}, {"smiles": "COc1c(-c2ccc(F)cc2)oc2c(CC(=O)O)cccc2c1=O", "growth inhibition": "-19.2% (inactive)"}, {"smiles": "O=S(=O)(Cl)c1cccc2c(S(=O)(=O)Cl)cccc12", "growth inhibition": "2.15% (inactive)"}]}]}
